According to the supplement of paper PMC11732987, “Enantioselective OTUD7B fragment discovery through chemoproteomics screening and high-throughput optimisation” (Communications Chemistry, 2025):

What was measured:
Test in all cases: log2 ratio of Biotin-Ahx-Ub-VS probe labelling (fragment/DMSO); higher = less target engagement (more negative = stronger competition), active = hit call of the paper (q ≤ 0.05, log2 ratio ≤ -1)
Conditions in all cases: compound concentration: 200 uM; treatment time: 3 h
USP34 = USP34 (UniProt Q70CQ2)
Summary of the method: (§1)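 Triplicate samples of HEK293T lysate, 495 µg each, received fragment at 200 µM or vehicle for 3 h, followed by Biotin-Ahx-Ub-VS (0.5 µM final) for 1 h. After NeutrAvidin enrichment of labelled DUBs and LysC/trypsin digestion, peptides were run by diaPASEF LC-MS/MS. The values are average log2 fragment/vehicle ratios from global-median-normalised Spectronaut label-free quantities, tested by unpaired t-test on proteins having ≥2 unique peptides.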

USP36 = molecular target: T1, USP36 (UniProt Q9P275)
T1 sequence (whole entry): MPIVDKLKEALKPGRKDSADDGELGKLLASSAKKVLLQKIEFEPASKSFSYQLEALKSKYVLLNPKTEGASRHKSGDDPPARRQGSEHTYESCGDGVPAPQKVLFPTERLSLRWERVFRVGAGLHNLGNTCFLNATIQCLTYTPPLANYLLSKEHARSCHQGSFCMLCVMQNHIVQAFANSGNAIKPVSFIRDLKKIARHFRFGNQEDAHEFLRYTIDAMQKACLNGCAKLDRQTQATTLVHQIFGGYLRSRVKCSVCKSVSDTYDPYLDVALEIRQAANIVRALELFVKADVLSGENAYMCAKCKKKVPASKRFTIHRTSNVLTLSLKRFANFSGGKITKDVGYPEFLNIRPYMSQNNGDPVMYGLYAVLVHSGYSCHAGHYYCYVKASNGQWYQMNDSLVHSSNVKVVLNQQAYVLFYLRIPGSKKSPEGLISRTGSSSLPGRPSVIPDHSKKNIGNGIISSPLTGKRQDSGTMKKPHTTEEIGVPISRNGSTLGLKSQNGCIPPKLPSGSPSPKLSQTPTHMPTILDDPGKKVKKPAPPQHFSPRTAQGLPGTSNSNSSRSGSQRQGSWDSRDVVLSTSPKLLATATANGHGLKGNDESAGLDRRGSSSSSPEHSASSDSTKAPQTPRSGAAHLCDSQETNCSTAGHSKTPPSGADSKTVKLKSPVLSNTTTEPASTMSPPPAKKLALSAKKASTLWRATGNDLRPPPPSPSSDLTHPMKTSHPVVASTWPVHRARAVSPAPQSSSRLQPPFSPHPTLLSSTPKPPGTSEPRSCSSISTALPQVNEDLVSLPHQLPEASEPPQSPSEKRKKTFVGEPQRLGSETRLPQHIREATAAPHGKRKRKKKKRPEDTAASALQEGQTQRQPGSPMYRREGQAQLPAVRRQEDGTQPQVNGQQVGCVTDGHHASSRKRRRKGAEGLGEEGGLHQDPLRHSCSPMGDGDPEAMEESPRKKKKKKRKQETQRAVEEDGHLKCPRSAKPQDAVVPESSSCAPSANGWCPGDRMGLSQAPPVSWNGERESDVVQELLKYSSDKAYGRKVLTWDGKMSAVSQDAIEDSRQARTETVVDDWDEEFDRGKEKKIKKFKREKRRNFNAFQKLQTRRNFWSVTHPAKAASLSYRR
Summary of the method: as §1

USP38 = molecular target: T2, USP38 (UniProt Q8NB14)
T2 sequence (whole entry): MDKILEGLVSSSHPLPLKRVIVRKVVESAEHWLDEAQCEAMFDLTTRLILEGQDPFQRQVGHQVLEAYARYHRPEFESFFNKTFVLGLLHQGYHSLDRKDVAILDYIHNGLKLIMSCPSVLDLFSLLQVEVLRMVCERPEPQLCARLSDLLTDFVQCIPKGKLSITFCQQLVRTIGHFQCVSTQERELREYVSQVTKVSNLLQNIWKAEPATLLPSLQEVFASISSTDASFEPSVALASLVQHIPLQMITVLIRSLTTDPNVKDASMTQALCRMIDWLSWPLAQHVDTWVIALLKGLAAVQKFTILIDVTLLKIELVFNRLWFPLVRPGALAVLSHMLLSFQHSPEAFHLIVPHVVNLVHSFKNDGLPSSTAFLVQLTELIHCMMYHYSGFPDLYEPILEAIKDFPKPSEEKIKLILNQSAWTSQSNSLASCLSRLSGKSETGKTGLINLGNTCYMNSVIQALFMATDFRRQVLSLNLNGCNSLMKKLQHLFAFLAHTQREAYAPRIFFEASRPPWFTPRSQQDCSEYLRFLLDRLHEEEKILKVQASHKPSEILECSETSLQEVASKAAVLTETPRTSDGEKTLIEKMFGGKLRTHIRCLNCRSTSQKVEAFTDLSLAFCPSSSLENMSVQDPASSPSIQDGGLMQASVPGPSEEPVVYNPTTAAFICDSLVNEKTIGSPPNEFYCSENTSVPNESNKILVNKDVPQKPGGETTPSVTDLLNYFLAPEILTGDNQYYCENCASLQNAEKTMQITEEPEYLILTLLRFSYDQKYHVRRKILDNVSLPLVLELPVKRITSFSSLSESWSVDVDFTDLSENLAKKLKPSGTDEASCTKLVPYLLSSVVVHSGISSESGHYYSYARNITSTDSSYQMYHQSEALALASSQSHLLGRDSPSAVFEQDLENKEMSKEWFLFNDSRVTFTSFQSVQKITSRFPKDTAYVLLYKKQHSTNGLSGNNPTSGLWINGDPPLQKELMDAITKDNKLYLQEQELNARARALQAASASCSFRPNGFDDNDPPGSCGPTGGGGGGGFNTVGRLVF
Summary of the method: as §1

USP39 = molecular target: T3, USP39 (UniProt Q53GS9)
T3 sequence (whole entry): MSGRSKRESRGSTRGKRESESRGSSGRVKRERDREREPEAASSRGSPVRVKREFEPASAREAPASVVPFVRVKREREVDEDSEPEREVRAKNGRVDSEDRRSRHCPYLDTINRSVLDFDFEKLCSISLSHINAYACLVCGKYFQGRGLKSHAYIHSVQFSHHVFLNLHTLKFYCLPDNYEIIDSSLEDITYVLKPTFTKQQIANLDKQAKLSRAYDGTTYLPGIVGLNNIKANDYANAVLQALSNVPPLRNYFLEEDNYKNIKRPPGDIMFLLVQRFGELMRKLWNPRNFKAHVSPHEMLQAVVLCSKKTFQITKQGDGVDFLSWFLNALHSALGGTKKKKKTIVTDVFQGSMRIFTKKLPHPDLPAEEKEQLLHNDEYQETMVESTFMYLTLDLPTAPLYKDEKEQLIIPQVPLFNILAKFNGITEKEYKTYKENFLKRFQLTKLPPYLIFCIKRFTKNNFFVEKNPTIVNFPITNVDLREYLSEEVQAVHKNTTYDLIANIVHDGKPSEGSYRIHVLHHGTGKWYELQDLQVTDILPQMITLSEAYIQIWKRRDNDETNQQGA
Summary of the method: as §1

USP4 = molecular target: T4, USP4 (UniProt Q13107)
T4 sequence (whole entry): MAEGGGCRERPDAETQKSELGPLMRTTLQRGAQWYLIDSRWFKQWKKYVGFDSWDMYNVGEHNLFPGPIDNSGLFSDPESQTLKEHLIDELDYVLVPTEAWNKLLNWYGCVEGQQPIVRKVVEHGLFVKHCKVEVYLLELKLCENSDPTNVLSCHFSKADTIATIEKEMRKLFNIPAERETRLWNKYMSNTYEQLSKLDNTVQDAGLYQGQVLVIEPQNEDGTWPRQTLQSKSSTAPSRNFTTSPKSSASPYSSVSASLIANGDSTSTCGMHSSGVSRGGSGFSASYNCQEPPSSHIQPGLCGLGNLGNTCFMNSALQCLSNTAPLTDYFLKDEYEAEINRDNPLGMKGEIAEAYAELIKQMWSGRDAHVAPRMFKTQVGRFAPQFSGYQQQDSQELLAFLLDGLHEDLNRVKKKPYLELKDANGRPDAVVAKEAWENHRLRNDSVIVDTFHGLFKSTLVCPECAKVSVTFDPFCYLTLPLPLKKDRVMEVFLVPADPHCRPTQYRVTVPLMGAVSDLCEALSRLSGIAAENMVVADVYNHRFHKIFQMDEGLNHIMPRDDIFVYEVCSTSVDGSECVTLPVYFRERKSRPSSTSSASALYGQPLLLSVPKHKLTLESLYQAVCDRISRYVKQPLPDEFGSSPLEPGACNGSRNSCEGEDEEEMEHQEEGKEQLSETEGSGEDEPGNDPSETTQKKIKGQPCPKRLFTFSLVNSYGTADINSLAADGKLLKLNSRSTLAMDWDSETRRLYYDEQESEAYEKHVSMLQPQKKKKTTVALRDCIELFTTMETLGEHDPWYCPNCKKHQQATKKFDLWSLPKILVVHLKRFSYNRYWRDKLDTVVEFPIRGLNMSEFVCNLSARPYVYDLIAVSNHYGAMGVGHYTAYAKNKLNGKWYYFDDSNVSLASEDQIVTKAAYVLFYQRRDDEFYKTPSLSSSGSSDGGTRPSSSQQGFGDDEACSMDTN
Summary of the method: as §1

Measured: log2 ratio of Biotin-Ahx-Ub-VS probe labelling

USP34, sequence (Q70CQ2 whole entry, the tested form may be a part): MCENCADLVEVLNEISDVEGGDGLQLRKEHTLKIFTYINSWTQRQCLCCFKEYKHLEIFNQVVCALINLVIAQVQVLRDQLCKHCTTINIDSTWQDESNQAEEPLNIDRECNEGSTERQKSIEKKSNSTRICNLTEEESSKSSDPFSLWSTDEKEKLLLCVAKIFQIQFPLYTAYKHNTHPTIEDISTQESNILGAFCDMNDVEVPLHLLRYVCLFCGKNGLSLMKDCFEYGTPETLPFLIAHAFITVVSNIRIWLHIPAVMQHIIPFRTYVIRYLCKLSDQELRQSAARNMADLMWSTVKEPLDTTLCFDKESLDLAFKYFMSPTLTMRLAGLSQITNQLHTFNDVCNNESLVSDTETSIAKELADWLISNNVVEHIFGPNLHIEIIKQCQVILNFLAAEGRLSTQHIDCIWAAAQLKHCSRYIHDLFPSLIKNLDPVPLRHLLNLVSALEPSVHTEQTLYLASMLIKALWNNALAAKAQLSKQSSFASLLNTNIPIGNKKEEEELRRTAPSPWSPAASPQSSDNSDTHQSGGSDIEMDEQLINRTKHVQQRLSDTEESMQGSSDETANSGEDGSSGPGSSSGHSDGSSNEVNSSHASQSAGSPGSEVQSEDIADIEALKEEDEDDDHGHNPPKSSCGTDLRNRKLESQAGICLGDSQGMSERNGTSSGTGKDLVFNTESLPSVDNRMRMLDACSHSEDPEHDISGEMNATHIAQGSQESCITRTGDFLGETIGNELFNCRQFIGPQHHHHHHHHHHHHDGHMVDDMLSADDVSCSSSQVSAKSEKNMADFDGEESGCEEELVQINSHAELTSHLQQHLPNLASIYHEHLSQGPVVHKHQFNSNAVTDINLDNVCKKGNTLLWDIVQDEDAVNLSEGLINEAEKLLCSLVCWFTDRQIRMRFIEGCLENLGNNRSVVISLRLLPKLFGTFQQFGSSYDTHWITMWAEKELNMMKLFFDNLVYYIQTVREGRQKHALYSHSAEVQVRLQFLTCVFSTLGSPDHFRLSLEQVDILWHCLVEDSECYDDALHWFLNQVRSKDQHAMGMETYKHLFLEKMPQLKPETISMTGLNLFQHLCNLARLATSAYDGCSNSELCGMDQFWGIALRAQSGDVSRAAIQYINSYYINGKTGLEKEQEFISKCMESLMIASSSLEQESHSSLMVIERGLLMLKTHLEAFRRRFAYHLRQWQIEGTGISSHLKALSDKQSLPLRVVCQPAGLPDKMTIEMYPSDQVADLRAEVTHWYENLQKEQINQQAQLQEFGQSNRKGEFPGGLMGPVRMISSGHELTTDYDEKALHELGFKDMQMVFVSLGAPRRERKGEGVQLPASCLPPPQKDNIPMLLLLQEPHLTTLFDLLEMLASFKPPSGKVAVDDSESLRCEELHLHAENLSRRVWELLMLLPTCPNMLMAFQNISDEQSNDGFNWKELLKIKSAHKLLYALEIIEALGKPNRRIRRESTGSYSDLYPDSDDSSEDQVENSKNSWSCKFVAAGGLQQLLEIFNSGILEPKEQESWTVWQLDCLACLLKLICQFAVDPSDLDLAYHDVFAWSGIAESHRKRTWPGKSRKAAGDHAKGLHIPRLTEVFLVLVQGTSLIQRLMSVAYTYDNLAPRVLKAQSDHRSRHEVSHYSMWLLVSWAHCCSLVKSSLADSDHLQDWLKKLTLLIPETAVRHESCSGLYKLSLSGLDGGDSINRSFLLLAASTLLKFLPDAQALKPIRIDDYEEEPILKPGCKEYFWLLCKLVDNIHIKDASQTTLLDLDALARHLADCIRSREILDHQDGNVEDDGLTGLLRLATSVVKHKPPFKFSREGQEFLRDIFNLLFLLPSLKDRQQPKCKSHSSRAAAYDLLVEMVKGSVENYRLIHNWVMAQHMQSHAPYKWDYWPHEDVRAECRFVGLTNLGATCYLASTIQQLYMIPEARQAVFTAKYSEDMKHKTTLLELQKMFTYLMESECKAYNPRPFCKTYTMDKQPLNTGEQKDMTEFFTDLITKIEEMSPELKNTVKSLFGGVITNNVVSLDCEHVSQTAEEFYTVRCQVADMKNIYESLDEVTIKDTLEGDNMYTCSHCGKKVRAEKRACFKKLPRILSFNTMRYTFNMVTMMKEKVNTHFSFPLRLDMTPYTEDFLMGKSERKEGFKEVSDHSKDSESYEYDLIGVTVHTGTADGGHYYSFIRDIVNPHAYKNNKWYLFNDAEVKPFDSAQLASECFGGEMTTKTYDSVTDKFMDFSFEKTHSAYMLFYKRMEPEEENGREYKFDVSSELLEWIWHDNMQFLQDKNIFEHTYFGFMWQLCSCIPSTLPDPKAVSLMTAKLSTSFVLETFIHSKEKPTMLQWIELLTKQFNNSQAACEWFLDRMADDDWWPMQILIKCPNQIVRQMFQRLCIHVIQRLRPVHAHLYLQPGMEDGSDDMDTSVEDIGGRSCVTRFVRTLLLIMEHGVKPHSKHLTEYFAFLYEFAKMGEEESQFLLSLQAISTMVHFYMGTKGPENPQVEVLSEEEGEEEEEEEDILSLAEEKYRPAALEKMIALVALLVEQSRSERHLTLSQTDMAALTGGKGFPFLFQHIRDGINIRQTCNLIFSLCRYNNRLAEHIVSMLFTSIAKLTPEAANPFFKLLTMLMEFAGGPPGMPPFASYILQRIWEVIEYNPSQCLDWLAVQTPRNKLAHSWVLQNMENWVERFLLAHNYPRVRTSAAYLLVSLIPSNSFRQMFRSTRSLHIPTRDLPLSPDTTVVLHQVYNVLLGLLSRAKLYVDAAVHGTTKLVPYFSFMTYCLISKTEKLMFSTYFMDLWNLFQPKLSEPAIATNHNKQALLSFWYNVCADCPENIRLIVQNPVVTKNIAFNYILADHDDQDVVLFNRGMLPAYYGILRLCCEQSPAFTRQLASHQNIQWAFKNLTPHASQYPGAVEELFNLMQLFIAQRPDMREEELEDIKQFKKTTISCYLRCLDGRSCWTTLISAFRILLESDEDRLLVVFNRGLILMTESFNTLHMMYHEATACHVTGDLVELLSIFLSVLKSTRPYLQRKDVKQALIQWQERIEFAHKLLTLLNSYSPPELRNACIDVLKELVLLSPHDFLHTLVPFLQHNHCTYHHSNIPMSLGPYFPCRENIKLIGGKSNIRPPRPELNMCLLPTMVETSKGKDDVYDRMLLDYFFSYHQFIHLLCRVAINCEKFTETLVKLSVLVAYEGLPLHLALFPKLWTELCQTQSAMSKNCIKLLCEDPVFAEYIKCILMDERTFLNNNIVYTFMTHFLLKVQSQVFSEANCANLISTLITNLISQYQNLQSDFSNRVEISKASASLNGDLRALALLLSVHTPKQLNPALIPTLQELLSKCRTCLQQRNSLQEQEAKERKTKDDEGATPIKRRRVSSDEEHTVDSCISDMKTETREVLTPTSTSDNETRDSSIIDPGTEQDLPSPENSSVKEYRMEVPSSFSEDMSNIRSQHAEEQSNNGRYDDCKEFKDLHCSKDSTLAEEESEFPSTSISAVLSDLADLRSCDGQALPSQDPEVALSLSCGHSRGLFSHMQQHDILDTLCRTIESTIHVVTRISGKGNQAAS

O=C(CCl)NC1CCS(=O)(=O)c2ccccc21 (stereo not given)
inactive: USP34 -0.0259 | USP36 -0.0862 | USP38 -0.432 | USP39 -0.117 | USP4 -0.0115
